# High-throughput results deposited in PubChem by several laboratories.
# Rows were chosen to be rich in hits. Some 3.7% of all compounds tested hit in one or more screens of this group.
# TIM10 inh – growth inhibitors of isogenic TIM10 control yeast, primary screen, counter-screen for tim10-1 yeast inhibitor project, luminescence, uHTS; S. cerevisiae TIM10 strain growth, BacTiter-Glo luminescence, 24 h; inhibition, % at 10 µM; 330,000 tested, 1.4% active; AID 463195, 2010;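 active means inhibition of 40% or more at the single tested concentration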;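 further: wild-type TIM10 isogenic control strain grown at permissive 25 °C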
# V-ATPase pHluor – regulators of yeast V-ATPase proton pumping, primary screen, pHLuorin cytosolic pH fluorescence. S. cerevisiae. response, % at 10 µM. 350,000 tested, 0.37% active. AID 504577, 2011; in the data active means response mostly above about 7.3%, no sharp cut-off; inactive means mostly below about 5.4%; further: actives read high
# tim10-1 inh – growth inhibitors of tim10-1 mutant yeast, primary screen, luminescence, uHTS; S. cerevisiae tim10-1 ts strain growth, BacTiter-Glo, 24 h; inhibition, % at 20 µM; 330,000 tested, 2.2% active;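 active means inhibition of at least 40%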;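 further: mutant grown at 25 °C; 0% = DMSO wells with yeast and 100% = wells holding no yeast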
# tim23-1 inh – growth inhibitors of tim23-1 mutant yeast, primary screen, luminescence, uHTS; inhibition, % at 20 µM; S. cerevisiae tim23-1 growth, BacTiter-Glo luminescence, 24 h; 330,000 tested, 1.3% active;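 active means growth inhibition of the mutant yeast at or above 50%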;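 further: temperature-sensitive mutant grown at 25 °C; plate controls were DMSO-treated mutant yeast for no effect and medium wells lacking yeast for full effect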
# PfHsp90 set2 – growth inhibition of PfHsp90-expressing yeast, primary screen, antimalarial PfHsp90 inhibitor project, S. cerevisiae, BacTiter-Glo luminescence, single point, set 2; BacTiter-Glo ATP, 48 h; yeast lacking PDR1 and PDR3 efflux regulators; inhibition, % at 9.4 µM; 310,000 tested, 0.32% active; AID 504621, 2011;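 active means every replicate shows inhibition above about 80%, whatever the replicate mean, limit read from the data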;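 further: 0% = DMSO neutral controls and 100% = 20 µM radicicol positive controls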
# * = called active by the depositor; nt = no result shown.
SMILES,TIM10 inh,V-ATPase pHluor,tim10-1 inh,tim23-1 inh,PfHsp90 set2
COc1ccc(OC)c(S(=O)(=O)CC(=O)c2cc3ccc(OC)cc3oc2=O)c1,9.4,9.0,29.8,38.3,-35.1
O=C1C=CC(=O)N1c1ccc(-c2nc3ccccc3o2)cc1,nt,20.3*,nt,nt,nt
O=C(C1CCCO1)N1CCN(C(=S)Nc2ccc(Cl)cc2Cl)CC1 (stereo unspecified),-11.9,16.6*,12.3,19.8,6.1
O=C(c1ccccc1)c1ccccc1N1C(=O)C=CC1=O,14.6,6.1,10.9,9.6,106.7*
O=C(Nc1cccc(C(F)(F)F)c1)Oc1ccc(Cl)c2cccnc12,nt,3.1,nt,nt,124.3*
Cc1cccc(Cc2cnc(NC(=O)C3=NCCN3)s2)c1,-4.1,-1.0,20.8,-6.4,nt
CC(=NNc1nc2ccccc2s1)c1ncccn1,nt,12.9,nt,nt,114.6*
O=C(O)CC/C(=N/Nc1ccc([N+](=O)[O-])cc1)C(=O)O,12.2,4.2,-53.6,-29.0,100.3*
Cc1cc(C)n(C(CC(=O)N2CCc3ccccc3C2)C(=O)O)n1 (stereo unspecified),-6.2,16.0*,6.1,9.0,nt
COc1nnc(-c2ccc(N3CCOCC3)c(NC(C)=O)c2)c2ccccc12,5.6,-2.5,22.0,19.6,-9.6
Cc1nn(C(C)C)c(C)c1CN1CCC(C(=O)Nc2cccc(-c3cccc(F)c3)c2)CC1,9.6,1.0,2.0,9.4,-17.6
O=C(COc1ccc(Cl)cc1)Nc1ccccc1C(=O)NCc1cccnc1,-14.4,-4.5,0.3,9.0,-0.5
O=C1c2cc(F)ccc2-n2c1nc1ccccc1c2=O,9.0,1.8,-10.8,30.2,89.6*
O=C(Nc1nc(-c2ccccn2)cs1)C1COc2ccccc2O1 (stereo unspecified),-0.5,-2.2,24.4,43.3,103.0*
COc1ccc(CC(=O)Oc2ccc(C(C)C)cc2)cc1S(=O)(=O)N1CCOCC1,4.4,24.7*,16.7,9.7,-36.3
CC(C)(C)c1cc(C(=O)N2CCc3ccccc32)ccn1,-1.2,16.9*,13.0,0.3,-2.6
COc1ccc(NC(=O)C2=CN3CCS(=O)(=O)N=C3C=C2)c(OC)c1,-3.6,0.9,-2.5,4.3,6.5
COc1ccc(-n2cc(-c3ccc(OC)c(OC)c3)[nH]c2=S)cc1,3.7,-2.0,11.4,-2.9,10.0
Cc1cccc(C(=O)O/N=C2\CCSc3ccc(C)cc32)c1,25.8,-4.3,28.4,28.1,-11.6
CCC(CC)C(=O)Nc1cccc(C(=O)Nc2nnc(C)s2)c1,11.8,211.3*,-16.0,17.9,6.2
CCOc1ccc(C(=O)CC(Sc2ccc(C)cc2)C(=O)O)cc1 (stereo unspecified),8.9,3.1,20.4,26.0,-4.7
O=C(Nc1ccccc1)C(Cl)C(=O)c1ccccc1 (stereo unspecified),-22.4,1.7,32.6,33.1,106.4*
O=C(COC(=O)C1CCCN1C(=O)C12CC3CC(CC(C3)C1)C2)c1ccc(Br)cc1 (stereo unspecified),15.3,1.2,35.6,25.1,-2.8
N#CSCC(=O)c1cccc2ccccc12,nt,-0.1,nt,nt,97.3*
COc1ccc(OCc2cc(C(=O)NC(C)Cc3cnccn3)no2)c(Cl)c1 (stereo unspecified),2.4,2.2,7.1,1.9,-8.7
SMILES,TIM10 inh,V-ATPase pHluor,tim10-1 inh,tim23-1 inh,PfHsp90 set2
COc1ccc2c(c1)OC13CCCCC1C2C(C(=O)c1ccccc1)C(=O)N3 (stereo unspecified),-0.8,20.1*,11.3,10.7,25.0
CCN1CCCC1CN(Cc1cc2ccc(C)cc2[nH]c1=O)C(=S)Nc1ccc(F)cc1 (stereo unspecified),11.0,0.0,15.5,42.3,94.5*
CCOc1ccc(C(=O)N2CCN(c3cccc(Cl)c3)CC2)cc1,4.3,0.7,13.9,35.4,7.3
CC(C)(C)n1nnnc1C(c1cccnc1)N1CCN(c2cccc(C(F)(F)F)c2)CC1 (stereo unspecified),-50.6,0.9,-26.4,-83.5,17.6
COc1ccc(NC(=O)c2cnc(SC)nc2)cc1,4.4,6.0,-15.7,27.9,-10.8
CCCCCCC(=O)N(O)C1CC(=O)N(c2ccc(F)cc2)C1=O (stereo unspecified),24.3,-1.6,31.8,31.2,109.1*
O=c1c(Br)ccc(Br)cc1Br,nt,62.1*,nt,nt,119.9*
O=C(O)c1ccccc1NS(=O)(=O)c1cccc(C(F)(F)F)c1,-2.1,17.9*,18.3,-2.3,-5.5
CC(=NNc1nc2ccccc2o1)c1ncccn1,nt,-1.1,nt,nt,125.6*
COc1ccc(C(=O)NC(=S)Nc2ccc3c4c(cccc24)CC3)cc1OC,26.1,1.8,28.8,27.9,11.3
CN(CC(=O)Nc1cccc(F)c1)C(=O)CCc1nc2sc3c(c2c(=O)[nH]1)CCCC3,-0.1,-2.4,7.6,-5.1,nt
COCCCNC(=S)NCCNc1nc2c(C)c(C)ccc2cc1C#N,nt,-2.4,nt,nt,-24.4
CCOc1cc(/C=N/NC(=O)c2nn(C)cc2Br)ccc1OCc1ccccc1,8.7,2.8,7.7,9.8,-23.4
c1ccc(Oc2ccc(-c3ccn[nH]3)cc2)cc1,26.9,1.1,27.6,29.4,-8.8
CC(=NNc1nc2ccccc2o1)c1cc2ccccc2cn1,nt,-1.9,nt,nt,144.7*
COc1ccc(NC(=S)NC2CCCC2)c(OC)c1,4.8,2.4,11.1,18.6,15.8
COC(=O)Cc1c(C)c2ccc(OC(=O)c3ccccc3)cc2oc1=O,18.8,20.2*,1.5,12.6,-11.6
S=C(NCc1cccs1)Nc1ccccc1Cl,17.5,4.6,27.0,25.3,-23.4
CN1CCN(S(=O)(=O)c2cccc(C(=O)NC3CCCC3)c2)CC1,-7.7,22.6*,-4.7,-5.3,nt
O=C(NCCc1ccccc1)C1CCN(c2ncccn2)CC1,5.6,14.1*,15.2,1.4,42.0
CCOC(=O)/C(=C\c1cccnc1)C(=O)c1cc(C(C)=O)c(Nc2ccccc2)s1,27.5,-2.2,14.2,46.8,103.3*
Cc1cccc(NC(=O)CNC(=O)c2cc(C3CC3)nn2-c2ccccc2)c1C,7.9,23.5*,18.7,21.6,nt
Cc1cc(C(=O)COC(=O)c2cccnc2Cl)c(C)n1C,2.0,1.9,3.7,9.7,-4.3
COc1cccc(/C=C2/CCC(CN(C)C)C2=O)c1 (stereo unspecified),nt,1.9,nt,nt,146.1*
CC(=O)c1ccc2c3c(cc(C)c2c1)CCCC3,nt,2.6,nt,nt,-16.5
OC(Cn1cncn1)(c1ccc(F)cc1)c1ccc(Cl)cc1 (stereo unspecified),-60.2,-1.5,-174.6,-342.5,94.0*
CCCCCCCCn1cc(C(C)=O)c(=O)[nH]c1=O,5.3,-0.5,31.5,21.3,nt
O=S(=O)(Nc1nc2ccccc2nc1NCc1ccco1)c1ccccc1,22.0,12.5,12.3,29.9,-0.9
